Among the data in ChEMBL document CHEMBL4513216, “Probing the Open Global Health Chemical Diversity Library for Multistage-Active Starting Points for Next-Generation Antimalarials” (ACS Infect Dis, 2020) are INHIBITION values, retold here.

Each structure is given as a SMILES string. Hit rate of the full screen: of about 69,000 compounds, about 8,600 (12%) showed an effect of 50% or more. The sample holds strong results, similar compounds and a random draw of the others, so the mix is not that of the screen.

This test deals with Plasmodium berghei. In words: Screen against P. berghei liver stage (PbLuc), transformed with Luciferase, at 10uM. Type of test: functional, HepG2. The settings on record: tested at 10 uM.
For `Cc1cnc(CNC(=O)[C@@]23CCO[C@@H]2CCN(C2CCCC2)C3)cn1`, the INHIBITION is listed as 18.6%.

Consider `O=C(Nc1nccs1)NC1CCN(Cc2ccccc2)CC1`, for which the INHIBITION is on record as 15%.

`N#CC1(NC(=O)c2cc(Cl)ccc2OC(F)F)CCOCC1`: the INHIBITION is reported as 45.4%.

Take `CCOc1ccnc(N2CCN(C(=O)c3ccncc3)CC2)n1`: the INHIBITION is reported as 34.7%.

With `O=c1cc(C2CCNCC2)nc(Cc2cccc(Cl)c2)[nH]1`, the INHIBITION is 52.2%.

Take `Cn1nc(C2CCN(C(=O)c3cnccn3)C2)cc1CCO` (stereo not given): the INHIBITION came to 45.2%.

Turning to `Cc1cccc(OCCNC(=O)CN2CCc3cncnc3C2)c1`, the INHIBITION is reported as 22.3%.

In the case of `CCc1nncn1CCNC(=O)N1CCN(Cc2ccccc2)CC1`, the INHIBITION is 35.3%.

For `Cc1sc2nc(CCN)nc(N(C)CCCC3CCCO3)c2c1C` (stereo not given), the INHIBITION is recorded as 43.2%.

Take `CN(Cc1cnn(C)c1)C(=O)NC1CCC(O)CC1` (stereo not given): the INHIBITION worked out at 1.81%.

Take `CN(C)C(=O)COCC1CN(Cc2ccoc2)Cc2nnn(C)c21` (stereo not given): the INHIBITION was determined as -3.24%.

Regarding `Cc1cc(C)n(CC2CCCN2C(=O)c2cncnc2C)n1` (stereo not given), the INHIBITION was found to be -2.1%.

For `CC(=O)Nc1nc2c(s1)C1(CCN(C)CC1)Nc1ccccc1S2`, the INHIBITION is 10%.

Consider `CN1N=C(c2nc(Cc3cccc(Br)c3)no2)CCC1=O`, for which the INHIBITION is listed as 25.4%.

Turning to `Cc1cc(CN2C[C@@H]3COC[C@]3(CNC(=O)c3ccco3)C2)no1`, the INHIBITION is reported as 20.6%.

As to `O=S(=O)(NC1CCOC1)c1ccc(C(F)(F)F)nc1` (stereo not given), the INHIBITION was 34.5%.

For the compound `CN(C)C(=O)N1CCc2c(COCC3CC3)cncc2C1`, the INHIBITION was 59%.

As for `O=C(Nc1cc(Cl)ccc1N1CCCCC1)c1ccccn1`, the INHIBITION turned out to be 56.3%.

Consider `FC(F)(F)c1cc(N2CCc3ncnc(NC4CC4)c3CC2)ncn1`, for which the INHIBITION is on record as -31.6%.

Regarding `CC[C@H]1N(CC2CCOCC2)CCC[C@]12CCC(=O)N2`, the INHIBITION turned out to be 27.5%.

In the case of `CO[C@@H]1CCN(c2ncc(F)cn2)[C@H]1Cc1cnn(C)c1`, the INHIBITION is listed as 28.4%.

Consider `C[C@@H]1CN(C(=O)c2ccccc2F)C[C@]12CCN(CCN(C)C)C2=O`, for which the INHIBITION is given as 11.2%.

In the case of `CC(=O)N1CCCN(CCCSCc2ccccc2)CC1`, the INHIBITION is given as 15.7%.

Turning to `CCCc1nc2c(c(C)c(C)n2CCN(C)C)c(N)c1CC`, the INHIBITION is on record as 43.8%.

On to `Cc1nc2cc(C3CCN(Cc4ccccc4F)C3)nn2c(O)c1C` (stereo not given), for which the INHIBITION amounted to 61.7%.

Turning to `Cc1ccc(=O)n(Cc2csc(N(C)C3CC3)n2)n1`, the INHIBITION is reported as -40.6%.

As for `Cn1ccnc1C(=O)NC[C@H]1OC[C@@H]2CCN(S(C)(=O)=O)C[C@@H]21`, the INHIBITION turned out to be 52.1%.

Consider `CN1CCN(c2cc(CNC(=O)Cn3cccn3)ccn2)CC1`, for which the INHIBITION came to 37.8%.

For `Cc1nc(CN(C)C2CCN(CCCc3ccccc3)C2)no1` (stereo not given), the INHIBITION is -61.4%.

For the compound `CC(Cn1cccn1)NC(=O)c1cccs1` (stereo not given), the INHIBITION came out at -40.2%.

Turning to `Cc1cccc(C)c1OCCNC(=O)CN1CCN(C)CC1C` (stereo not given), the INHIBITION is given as -17.7%.

Take `COC(=O)C(c1cc(F)ccc1F)N(C)C(=O)c1cnccn1` (stereo not given): the INHIBITION is recorded as 48.4%.

Regarding `O=C(O)c1ccc(C2CCCN(C(=O)c3ccc[nH]3)C2)cc1` (stereo not given), the INHIBITION is recorded as 36.8%.

As to `CCOC(=O)C1CCCN(Cc2cc(C#N)n(C)c2C)C1` (stereo not given), the INHIBITION was 24.7%.

Consider `Cc1nnc(SCc2cc(=O)n3c4c(sc3n2)CCCC4)[nH]1`, for which the INHIBITION was found to be 25.8%.

Regarding `CN(Cc1ccoc1)C(=O)C1CCN(C(=O)C2CCCC2)CC1`, the INHIBITION turned out to be 61.1%.

For `CC(C)c1ncc(CN2CCC(O)(c3ccccc3F)CC2)cn1`, the INHIBITION was 33.04%.

Turning to `CC(C)(O)CCc1cccc(C(=O)NCc2nccs2)c1`, the INHIBITION stood at 56.3%.

Turning to `CCN(CC(C)C#N)C(=O)CNc1ccc(C(N)=O)c(C)c1` (stereo not given), the INHIBITION is recorded as 92.5%.

In the case of `CC(=O)N1CCC(c2ncc3c(n2)CCN(C(=O)c2ccccc2)C3)C1` (stereo not given), the INHIBITION was found to be 1.5%.

As for `COc1cc(C)c(NC(=O)NCCn2cccc2)cc1OC`, the INHIBITION is recorded as 52.2%.

`CC(C)C(=O)NCc1ccc(N(C)C)cc1`: the INHIBITION came out at -51.5%.

Consider `Cc1cc(N2CCCC2c2cnccn2)ncn1` (stereo not given), for which the INHIBITION turned out to be 11.4%.

As to `CC1CCN(c2nc3cn(-c4ccc(F)cc4)c(=O)c-3c[nH]2)CC1`, the INHIBITION was 24.2%.

Regarding `O=C(N[C@@H]1CN[C@H]2CCCO[C@H]21)c1cnccn1`, the INHIBITION came to 52%.

Regarding `Cc1nnc([C@]23COC[C@H]2CN(S(=O)(=O)c2cccnc2)C3)o1`, the INHIBITION was found to be -2.26%.

As for `Cc1ccc(C(=O)N(C)Cc2cscn2)c(=O)[nH]1`, the INHIBITION is 15%.

With `O=C(c1cscn1)N1CCC(O)(Cn2ccc3ccncc32)CC1`, the INHIBITION is 17.1%.

Take `CC(O)c1cn(C2CCN(C(=O)C3(C)CCCCC3)CC2)nn1` (stereo not given): the INHIBITION is 10.3%.

Take `CC(CNC(=O)NCCCc1cc(N)n(-c2ccccc2)n1)N(C)C` (stereo not given): the INHIBITION came to 30.3%.

For the compound `CNC(=O)c1ccc(Cn2ccnc2S(C)(=O)=O)cc1`, the INHIBITION is 20.5%.

Regarding `Cc1nonc1CN(C)c1nc(-c2ccco2)nc2c1CCN(C)CC2`, the INHIBITION worked out at 75.4%.

For the compound `COc1ccc(CNC(=O)CCN2C[C@@H](C)[C@](O)(C3CC3)C2)cc1`, the INHIBITION is 25.4%.

`FC(F)(F)c1ccnc(N2CCCCCC2)c1`: the INHIBITION amounted to -6.52%.

For the compound `CCc1ccccc1Nc1noc2c1CN(C(=O)C1CCCO1)CC2` (stereo not given), the INHIBITION was -9.32%.

For `CC(c1ccc(S(N)(=O)=O)cc1)N(C)C(=O)c1ccccc1I` (stereo not given), the INHIBITION is reported as -43.5%.

For `CC(C)[C@@H](CO)Nc1cc(-c2cn[nH]c2)ncn1`, the INHIBITION was determined as 56%.

As for `COCCC(=O)N1CCCC1c1csc(Nc2ncccn2)n1` (stereo not given), the INHIBITION was 36.7%.

In the case of `CCCN(Cc1nc(-c2ccoc2)oc1C)CC1CCCO1` (stereo not given), the INHIBITION is -13.1%.

For the compound `Fc1ccc(CN2CCCC2c2cncc(-n3ccnc3)n2)cc1` (stereo not given), the INHIBITION was 22.7%.

Consider `COCCNC(=O)c1ccc2c(=O)n3c(nc2c1)CCCC3`, for which the INHIBITION was determined as 54.9%.

Turning to `COc1c(C2CCCN2C(=O)c2c[nH]c3ncccc23)c(C)nn1C` (stereo not given), the INHIBITION is recorded as 44.3%.

`CCOc1cc(CN(C)CCOC)ccc1OC(F)F`: the INHIBITION is recorded as 43.5%.

Consider `COCCN1CCn2c(nc3cc(C(=O)NC(C)C)ccc32)C1`, for which the INHIBITION is on record as 19.3%.

Regarding `O=C(CCOc1cccc(F)c1)N1CCCC(n2cccn2)C1` (stereo not given), the INHIBITION is recorded as -18%.

As to `Cc1ccc(CN2CC3(CCN(S(=O)(=O)c4ccccc4)C3)C2)o1`, the INHIBITION came to 12.4%.

On to `O=C(c1c[nH]nn1)N1CCCC1C1CCCCC1` (stereo not given), for which the INHIBITION is reported as 53.8%.

Turning to `Cc1ccc(CNCc2ccc(-n3nc(C)cc3C)nc2)cc1`, the INHIBITION was 72.2%.

Regarding `CCc1ccc(C(=O)N2CCCC(n3nc(C)nc3C)C2)o1` (stereo not given), the INHIBITION is 33.73%.

As to `COc1cccc(-c2cc(C(=O)NCCCn3nc(C)cc3C)[nH]n2)c1`, the INHIBITION is given as -68.9%.
